Only some compounds are listed: those with a hit (about 1.1% of all), similar ones and a draw of the others.
PrPC TRFRET – inhibitors of human cell surface prion protein PrPC; TR-FRET read-out; inhibition, % at 13.8 µM; P04156; hit rate 0.43% among 370,000; in the data active = inhibition above about 24%; also: 0% = median of the test wells and 100% = reference compound wells
BJeLR lethal – kills HRASV12-expressing BJeLR cells. BJeLR (HRASV12) viability, CellTiter-Glo ATP luminescence, 48 h. inhibition, % (test concentration not listed). hit rate 0.17% among 300,000. AID 1554; in the data active = inhibition above about 50%
3CLpro inhibitor – SARS-CoV 3CLpro protease inhibition; P0C6X7; recombinant SARS-CoV 3CLpro, quenched FRET peptide cleavage; inhibition, % at 6 µM; hit rate 0.14% among 290,000; in the data active = inhibition above about 12%
VHR inh abs – inhibitors of human VHR1 phosphatase (DUSP3) | P51452 | recombinant VHR phosphatase, pNPP absorbance | inhibition, % at 13.3 µM | hit rate 0.52% among 290,000; in the data active = inhibition above about 50%
PrPC TRFRET cf – confirmation of inhibitors of cell surface human prion protein | cell surface PrPC level, TR-FRET | inhibition, % at 13.8 µM | hit rate 65% among 1,500 | shares compounds with PrPC TRFRET | AID 743200; in the data active = inhibition above about 25%
LD9 tox – kills or reduces viability of LD9 cells in PrPc counter-screen; shares compounds with PrPC TRFRET; LD9 cells cytotoxicity, luminescence viability; inhibition, % at 13.8 µM; hit rate 29% among 1,500; in the data active = inhibition above about 9.5%
* = called active by the depositor.

For O=C(NC(=S)Nc1cccc(S(=O)(=O)NC2=NCCC2)c1)c1cc(-c2ccco2)nc2ccccc12 the results were PrPC TRFRET 8, BJeLR lethal 27, 3CLpro inhibitor 5 and VHR inh abs 19.
Screening Cc1csc2nc3cc(C(N)=O)ccc3c(=O)n12 returned PrPC TRFRET -1, BJeLR lethal -1 and VHR inh abs 30.
For Cc1cccc(C)c1NS(=O)(=O)c1ccc(-c2cnc(C3CC3)o2)cc1 the results were PrPC TRFRET 25*, BJeLR lethal 60*, 3CLpro inhibitor 3, VHR inh abs -2, PrPC TRFRET cf 14 and LD9 tox 29*.
Screening NC(=O)c1ccc2c(=O)n3c(-c4cc(Cl)c(N)c(Cl)c4)csc3nc2c1 returned PrPC TRFRET 32*, BJeLR lethal 2, VHR inh abs 11, PrPC TRFRET cf 1 and LD9 tox 3.
Screening COC(=O)C1=C(C)N(Cc2ccc(C(F)(F)F)cc2)C(=NCc2ccccc2C(F)(F)F)NC1c1ccc(C(F)(F)F)cc1 (stereo unspecified) returned PrPC TRFRET 6.
For O=C1C(=C(I)I)c2ccccc2-c2ccccc21 the results were PrPC TRFRET 4.
CCOc1cc(S(=O)(=O)n2cc(-c3ccc(F)cc3)c(N)n2)cc(OCC)c1OCC was read as PrPC TRFRET 29*, BJeLR lethal 10, 3CLpro inhibitor 3, VHR inh abs -4, PrPC TRFRET cf 19 and LD9 tox 4.
Screening O=C(N[C@H](C(=O)N1CCC[C@H]1C(=O)NCc1ccccc1)c1ccccc1)C1CCCC1 returned PrPC TRFRET 1.
`N#CC(C#N)=C1C=CC=CN1/C(=C\c1ccco1)C(=O)c1ccccc1` gave PrPC TRFRET 74*, 3CLpro inhibitor -1, VHR inh abs -20, PrPC TRFRET cf 67* and LD9 tox 79*.
`COCCNC(=O)C1(C)CCCN(C(=O)c2cc(OC)c(OC)c(OC)c2)C1` (stereo unspecified) gave PrPC TRFRET -6.
NC(Cc1ccc(Cl)cc1)c1csc(Nc2ncccn2)n1 (stereo unspecified) was read as PrPC TRFRET 52*, PrPC TRFRET cf 60* and LD9 tox 13*.
`Cc1ccc2c(c1)[C@H]1[C@H](CO2)[C@H](c2ccccc2)[C@]2(C)C(=O)Nc3ccc(Cl)cc3C(=O)N12` gave PrPC TRFRET 25*, PrPC TRFRET cf 14 and LD9 tox -7.
Screening O=c1oc2cc(O)c(Cl)cc2c2ccccc12 returned PrPC TRFRET 4, BJeLR lethal -1, 3CLpro inhibitor 0 and VHR inh abs -8.
CCC(CO)Nc1cccc2c1S(=O)(=O)N(Cc1cn(Cc3ccc(F)cc3)nn1)Cc1ccccc1O2 (stereo unspecified) was read as PrPC TRFRET -5.
`CN(Cc1ccccc1)C1(CNC(=O)CCC(F)(F)F)Cc2ccccc2C1` gave PrPC TRFRET 26*, BJeLR lethal -3, 3CLpro inhibitor -4, VHR inh abs 14, PrPC TRFRET cf 15 and LD9 tox 0.
CCCOc1ccc(C2NC(=S)NC(C)=C2C(=O)c2ccccc2)cc1OC (stereo unspecified) was read as PrPC TRFRET 50*, BJeLR lethal -1, 3CLpro inhibitor -1, VHR inh abs -26, PrPC TRFRET cf 53* and LD9 tox -7.
For CC(C)(C)CC(=O)Nc1nnc(C(F)(F)F)s1 the results were PrPC TRFRET 7, BJeLR lethal 10, 3CLpro inhibitor -5 and VHR inh abs 26.
For CC(O)(c1ccc(F)c(F)c1)c1nc(-c2cccc(C#N)c2)cs1 (stereo unspecified) the results were PrPC TRFRET -3.
Screening CCN(CC)C(=O)[C@H]1C[C@H](CC(=O)NCCN2CCOCC2)C(=O)N2CCc3c([nH]c4cc(CCC(=O)N(C)C)ccc34)[C@]12C returned PrPC TRFRET 0.
CC(CNC(=O)c1cc(COc2ccc3ncccc3c2)on1)c1ccccc1 (stereo unspecified) was read as PrPC TRFRET 25*, BJeLR lethal -1, 3CLpro inhibitor 2, VHR inh abs 18, PrPC TRFRET cf 22 and LD9 tox 17*.
`Nc1nnc(SCc2nc3scc(-c4ccccc4)c3c(=O)[nH]2)s1` gave PrPC TRFRET 26*, BJeLR lethal 10, 3CLpro inhibitor 0, VHR inh abs 26, PrPC TRFRET cf 53* and LD9 tox 3.
For CCOc1ccc2nc(NC(=O)c3ccccn3)sc2c1 the results were PrPC TRFRET 22, BJeLR lethal 24, 3CLpro inhibitor -2 and VHR inh abs 23.
Screening O=S1(=O)CC(N2CCCCC2)C1CN1CCCCC1 (stereo unspecified) returned PrPC TRFRET -2.
For O=C(Nc1nc(-c2ccccn2)cs1)c1cccc(S(=O)(=O)N2CCOCC2)c1 the results were PrPC TRFRET 25*, PrPC TRFRET cf 26* and LD9 tox 11*.
For Cc1ccccc1C(=O)NN1C(=O)CSC1=S the results were PrPC TRFRET 34*, BJeLR lethal 0, 3CLpro inhibitor 0, VHR inh abs 4, PrPC TRFRET cf 11 and LD9 tox -6.
COc1ccccc1/C=C1\SC(=S)N(CCC(=O)Nc2nnc(C)s2)C1=O was read as PrPC TRFRET 1, BJeLR lethal -2, 3CLpro inhibitor 8 and VHR inh abs 21.
NC(=O)CSc1nc(-c2ccccc2)nc2ccccc12 was read as PrPC TRFRET 70*, BJeLR lethal -4, 3CLpro inhibitor -4, PrPC TRFRET cf 72* and LD9 tox -9.
Cc1ccc(S(=O)(=O)c2cccc(S(=O)(=O)N3CCCC3)c2)cc1S(=O)(=O)N1CCCC1 was read as PrPC TRFRET 34*, BJeLR lethal -2, 3CLpro inhibitor 2, VHR inh abs 8, PrPC TRFRET cf 30* and LD9 tox 9.
For C[C@@]12C(=O)Nc3ccc(Cl)cc3C(=O)N1[C@H]1c3cc(Cl)ccc3OC[C@@H]1[C@@H]2c1ccccc1 the results were PrPC TRFRET 26*, PrPC TRFRET cf 16 and LD9 tox -8.
Screening COc1cccc(OCc2cc(C(=O)N(C)Cc3nc4ccccc4[nH]3)no2)c1 returned PrPC TRFRET 29*, BJeLR lethal 7, 3CLpro inhibitor -3, VHR inh abs 51*, PrPC TRFRET cf 39* and LD9 tox 2.
Cc1ccccc1CN1C(=O)CN(S(C)(=O)=O)CC1(C)C(=O)NCc1ccccc1 (stereo unspecified) was read as PrPC TRFRET 25*, PrPC TRFRET cf 0 and LD9 tox -5.
